# Assay outcomes from PubChem.
# BL2 CD40 inh: CD40 pathway inhibition in BL2 cells; BL2 NF-kB luciferase reporter, CD40L-induced, 4 h; inhibition, % at 10 µM; AID 1053188; 0.94% of 83,000 active;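 active = mean inhibition of at least 50% with a set share of replicates also reaching that level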;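 note: 0% = neutral control wells and 100% = IKK inhibitor VII at 50 µM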
# Numbers without * were called inactive; + = active, no number; [ ] = remark or other dose. Many of the other results were omitted from the sample, so hits are more common in it than they were.
SMILES,BL2 CD40 inh
O=C(Nc1cc(=O)[nH]c2nc(-c3ccc(Cl)cc3)nn12)c1ccccc1,12
O=C(c1ccncc1)N1CC[C@@H]2[C@@H](CO)Nc3ccc(-c4ccc(F)cc4)cc3[C@@H]21,+[25 µM]
O=C(Cc1ccccc1)N1CC(=O)N2[C@H](C1)[C@@H](c1ccc(-c3ccc(F)cc3)cc1)[C@@H]2CO,4[25 µM]
COc1ccc(-c2nc(NC(=O)c3ccco3)sc2C)cc1,51*
O=C(c1cccc(F)c1)N1CC[C@@H]2[C@@H](CO)Nc3ccc(-c4ccc(F)cc4)cc3[C@@H]21,-7
C[C@@H]1CN([C@H](C)CO)C(=O)Cc2cc(NC(=O)Cn3cnnn3)ccc2O[C@@H]1CN(C)C(=O)Nc1ccc(C(F)(F)F)cc1,-1[25 µM]
CCC(=O)N[C@@H]1CC[C@H](CC(=O)NCCN2CCCCC2)O[C@H]1CO,-4
Cn1cnc([N+](=O)[O-])c1Cl,12
Cc1c(CCOC(=O)c2ccccc2)sc[n+]1Cc1ccccc1,-2
C[C@@H]1CN([C@@H](C)CO)C(=O)c2ccccc2-c2ccccc2CO[C@H]1CN(C)C(=O)Nc1cccc(F)c1,-6
NC(c1csc(NC(=O)Nc2cccc(Cl)c2)n1)c1ccccc1Cl (stereo not given),59*
C[C@H]1CN([C@@H](C)CO)C(=O)c2cccc(NC(=O)Nc3ccc(F)cc3)c2O[C@H]1CN(C)CC1CCCCC1,1[25 µM]
N#C[C@H]1[C@@H](c2ccccc2-c2ccccc2F)[C@H](CO)N1C(=O)c1cccc(F)c1,5[25 µM]
CCCCC(CC)C(=O)Nc1ncc([N+](=O)[O-])s1 (stereo not given),8
O=C(C[C@@H]1C[C@H]2c3cc(NC(=O)c4cccnc4)ccc3O[C@H]2[C@H](CO)O1)NC1CCCCC1,-10[25 µM]
COc1ccccc1-c1ccc([C@@H]2[C@@H](CO)N(C(=O)C3CC3)[C@H]2C#N)cc1,-3
COc1ccc(CN(CCC(c2ccccc2)C2CCOC(C)(C)C2)C(C)=O)cc1 (stereo not given),-5
O=C(Nc1ccc2c(c1)OCO2)N[C@@H]1CC[C@@H](CCNC(=O)C2CCCC2)O[C@H]1CO,-1
O=C1CN(S(=O)(=O)Cc2ccccc2)C[C@@H]2[C@H](c3ccc(C#Cc4ccccc4)cc3)[C@H](CO)N12,28[25 µM]
O=C(c1ccccc1F)N1CC[C@@H]2[C@@H](CO)Nc3ccc(C#Cc4ccc(F)cc4)cc3[C@@H]21,-4[25 µM]
COc1ccc(C(=O)Nc2ccc(C(=O)c3ccccc3)cc2)cc1,-3
O=C(c1ccncc1)N1CC[C@@H]2[C@H](CO)Nc3ccc(-c4ccc(F)cc4)cc3[C@@H]21,-47[25 µM]
CCCN(C)C[C@@H]1OCc2cn(nn2)CCCC(=O)N([C@H](C)CO)C[C@@H]1C,9[25 µM]
CN1c2ccc(-c3cccc(C#N)c3)cc2[C@H]2[C@H](CCN2C(=O)C2CCC2)[C@@H]1CO,-42
CCN(CC)CC(C)(C)C(=O)/C=C/c1ccc(/C=C/C(=O)C(C)(C)CN(CC)CC)cc1,75*
SMILES,BL2 CD40 inh
C[C@H]1CN(C)C(=O)Cc2cc(NS(C)(=O)=O)ccc2O[C@@H]1CN(C)S(C)(=O)=O,-4
COc1ccc(-c2ccc3c(c2)[C@H]2[C@H](CCN2C(=O)C2CCOCC2)[C@@H](CO)N3C)cc1,-5[25 µM]
Cc1ccc(S(=O)(=O)N2CC=C(N)N2)cc1,-2
Cc1ccc2c(=O)c3ccccc3n(CCCN)c2c1C,79*[25 µM]
O=C([C@H]1[C@H](CO)[C@H]2Cn3c(cccc3=O)[C@H]2N1C(=O)C1CCCC1)N1CCOCC1,8
O=C(C1CC1)N1CC[C@@H]2[C@H](CO)Nc3ccc(C4=CCCCC4)cc3[C@@H]21,16
Cc1noc(C)c1S(=O)(=O)N(C)C[C@H]1OCc2ccccc2-c2c(n(C)c3ccccc23)C(=O)N([C@H](C)CO)C[C@H]1C,51*[25 µM]
Cc1cc(C(=O)N2CCC(C(=O)O)CC2)c(C)o1,0
C[C@@H]1CN([C@H](C)CO)C(=O)c2c(c3ccccc3n2C)-c2ccccc2CO[C@H]1CN(C)S(=O)(=O)c1cccc(F)c1,2
CCCNC(=O)N(C)C[C@H]1Oc2cc(C#C[C@H](C)O)ccc2S(=O)(=O)N([C@H](C)CO)C[C@H]1C,-17[25 µM]
O=C1CCCCc2sc(Br)c([N+](=O)[O-])c2N1,100*
C[C@@H]1CN([C@H](C)CO)C(=O)Cc2cc(NS(=O)(=O)c3ccc(F)cc3)ccc2O[C@H]1CN(C)CC1CCCCC1,59*
CC=Cc1cc2c(c(=O)o1)C(=O)C(O)C(C)O2 (stereo not given),41*
COc1ccc2c3c(n(C)c2c1)[C@H](CO)N(C(=O)c1ccc(F)cc1)CC31CN(CC2CCOCC2)C1,1[25 µM]
CNC[C@H]1Oc2ncc(-c3cncnc3)cc2C(=O)N([C@@H](C)CO)C[C@H]1C,1[25 µM]
Cc1ccccc1-c1ccc(C2[C@@H]3CN(S(=O)(=O)c4ccccc4C)C[C@H]2N3)cc1 (stereo not given in full),-3
O=S(=O)(c1ccc(F)cc1)N1[C@@H]2CNC[C@H]1C2c1ccc(-c2ccccc2)cc1 (stereo not given in full),-15
CN(C)c1ccc(C(=O)c2ccccc2C(=O)O)cc1[N+](=O)[O-],11
COc1ccc(OCc2cccc(C(=O)Nc3cc(C)on3)c2)cc1,4
COc1ccc(-c2ccc([C@H]3[C@@H](CO)N4CCCCN(C(=O)c5ccc6c(c5)OCO6)C[C@H]34)cc2)cc1,16
CCOC(=O)C1CCN(C(=O)c2cccnc2)CC1,6
CCCNc1ccc2ncc(Br)n2n1,36
c1ccc2sc(-c3ccncc3)nc2c1,-64
O=C(NCC[C@@H]1CC[C@H](NS(=O)(=O)Cc2ccccc2)[C@@H](CO)O1)C1CCCCC1,-7[25 µM]
COCC(=O)N1[C@@H]2c3ccc(-c4ccccc4)c(=O)n3C[C@H]1[C@H](CO)[C@H]2C(=O)NCc1ccccn1,4[25 µM]
SMILES,BL2 CD40 inh
C[C@@H]1CCCCO[C@@H](CN(C)C(=O)CCC(F)(F)F)[C@H](C)CN([C@H](C)CO)C(=O)c2cc(NC(=O)C3CCCCC3)ccc2O1,-4[25 µM]
CO[C@H]1CN(C)C(=O)c2cc(NC(=O)C3CCC3)ccc2OC[C@H](C)N(Cc2cccnc2)C[C@H]1C,-5
COc1ccccc1NC(=O)N(C)C[C@@H]1OCc2ccccc2-c2c(n(C)c3ccccc23)C(=O)N([C@H](C)CO)C[C@@H]1C,9
O=C(C[C@@H]1CC[C@H]2[C@@H](COC[C@@H](O)CN2S(=O)(=O)c2ccc(Cl)cc2)O1)NCCN1CCCCC1,-10
Cc1[nH]c2ccccc2c1C(c1ccncc1)N1CCC(C)CC1 (stereo not given),16
C(=C\c1ccc2ccccc2n1)/c1ccccc1,28
Cc1ccc(S(=O)(=O)N2CCCC2CNC(=O)c2ccc3c(c2)OCO3)cc1 (stereo not given),38*
O=C(c1cc(-c2cccs2)on1)N1CCc2ccccc2C1,-18
CO[C@H]1CN(C)C(=O)c2ccc(NS(C)(=O)=O)cc2OC[C@@H](C)N(C(=O)C2CCCC2)C[C@H]1C,-14
COc1ccc(-c2ccc3n(c2=O)C[C@H]2[C@H](CO)[C@@H](C(=O)NCCN4CCCCC4)N(C)[C@@H]32)cc1,-6[25 µM]
COc1ccccc1S(=O)(=O)N(C)C[C@@H]1OCc2cn(nn2)CCCC(=O)N([C@@H](C)CO)C[C@@H]1C,3[25 µM]
Cc1c(CCOC(=O)CC23CC4CC(CC(C)(C4)C2)C3)sc[n+]1CC(=O)c1ccccc1,70*
Cc1ccc(S(=O)(=O)N(C)C[C@@H]2OCc3cn(nn3)CCCC(=O)N([C@@H](C)CO)C[C@@H]2C)cc1,-3
CNC[C@H]1Oc2ccc(NS(C)(=O)=O)cc2CC(=O)N(C)C[C@H]1C,-1
O=C(O)c1ccc(Nc2nc3c(s2)CCCC3)cc1,72*
